# Screens from PubChem BioAssay.
# The sample as a whole holds a higher share of hits than the screen did.
# TDP-43 rescue = rescues yeast from TDP-43 toxicity; hit rate 0.45% among 45,000; yeast TDP-43 toxicity rescue, BacTiter-Glo growth, 24 h; Potency, µM (titrated, usually from 46.1 µM), hits mostly activators; active = well fitted activation curve with a large enough effect; note: nearly all actives have a fitted effect of over 55% in size
#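 TDP-43-expressing yeast, pregrown in raffinose, seeded at OD600 0.02 in galactose medium with compound for 24 hr at 30 deg C. Growth read by BacTiter-Glo luminescence, so rescue of toxicity appears as activation.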
# A number is an active result; n = inactive.
SMILES,TDP-43 rescue
CCCCn1nc(NC(=O)c2cccc(Cl)c2)c2cc3cccc(C)c3nc21,n
Cc1cc(NC(=O)c2ccc(COc3ccccc3Cl)o2)no1,n
Cc1ccccc1-c1cc2nc(NCCCN(C)C)n(C)c(=O)c2s1,n
CC(C)Nc1nc(Nc2ccccc2Cl)c2sccc2n1,n
Cc1c(C(=S)Nc2ccccc2)cnn1-c1ccc([N+](=O)[O-])cc1,n
O=C(Nc1ccccc1C(=O)N/N=C/c1ccccc1)c1ccco1,n
CC1(C(=O)NS(=O)(=O)Cc2ccccc2)CCN1C(=O)Cc1ccccc1 (stereo not drawn),n
Cc1ccccc1-c1cc2nc(NCCOc3ccccc3)n(C)c(=O)c2s1,n
O=C1NC(=S)S/C1=C\c1cc2ccccc2nc1N1CCCCC1,6.3µM
Cc1csc(NC(=O)c2ccc(COc3ccccc3)o2)n1,18µM
Cc1ccc(NC(=Nc2ccc(Br)cc2)N2CCOCC2)cc1C,n
O=C(O)c1ccccc1C(=O)Nc1ccc(S(=O)(=O)N2CCCC2)cc1,n
O=C(/C=C/c1ccccc1)NCCSCc1ccccc1,n
COCc1c(C(=O)Nc2cccc(S(=O)(=O)N3CCCCC3)c2)oc2ccccc12,n
O=C(COC(=O)CCc1ccccc1)NCc1ccc2c(c1)OCO2,n
CCN(CC)c1ccc(/C=C/C(=O)c2ccc(Br)cc2)cc1,n
COc1ccc(Br)cc1C(=O)Nc1ccc(N2CCCC2)cc1,n
CC(C)C1Oc2ccccc2N(CC(=O)N2CCOCC2)C1=O (stereo not drawn),n
CCOc1cccc2cc(-c3nc4ccc(C(=O)O)cc4[nH]3)c(=O)oc12,n
O=C(N/N=C/C(Br)=C\c1ccccc1)c1ccco1,10µM
Cc1cc(NCc2ccccn2)n2ncc(-c3ccccc3)c2n1,8.9µM
COc1ccc2nc(N3CCCCC3)c(/C=C3\SC(=S)NC3=O)cc2c1,n
NC(=S)N/N=C/c1ccc(C23CC4CC(CC(C4)C2)C3)cc1,7.9µM
Cc1cccc(NC(=O)C2CCCN(c3nnc(-n4c(C)ccc4C)s3)C2)c1C (stereo not drawn),n
CCOc1ccccc1NC(=O)N1CCc2cc(S(=O)(=O)N3CCC(C)CC3)ccc21,n
SMILES,TDP-43 rescue
CCOC(=O)c1ccc(NC(=O)C2Cc3ccccc3CN2S(=O)(=O)c2ccc(Cl)cc2)cc1 (stereo not drawn),n
Cn1c(CCC(=O)OCC(=O)NCC(F)(F)F)nc(=O)c2ccccc21,n
Cc1ccc(-c2noc(CN(C(=O)c3ccc4c(c3)OCO4)C(C)C)n2)cc1,n
Cc1nc2ccccc2nc1OCC(=O)NCC(F)(F)F,n
CCCc1ccc(C(O)c2ncc(-c3cccc(C)c3)[nH]2)cc1 (stereo not drawn),n
Cc1cccc(OCC(=O)N(Cc2sccc2C)C2CCS(=O)(=O)C2)c1 (stereo not drawn),n
COc1ccc2c(Sc3ccccc3)c(C(=O)NCCCN3CCCCC3)[nH]c2c1,n
O=C(NCc1ccc(F)c(F)c1)c1cccc2c(-c3cccnc3)coc12,10µM
Cc1nc(SCC(=O)Nc2ccccc2F)[nH]c(=O)c1Cc1ccccc1,n
COc1cc2c(cc1OC)CN(C(=O)Nc1ccccc1)CC2,n
CN1CCCC(C(=O)Nc2cccc(Cl)c2)CC1 (stereo not drawn),n
CCOC(=O)C1CCN(C(=O)/C=C/c2cccs2)CC1,n
Cc1cccc(N2CCN(C(=O)/C=C/c3cccs3)CC2)c1C,14µM
O=C(Nc1cccc2ccccc12)c1csc(COCCO)n1,n
O=C(NCc1ccco1)c1ccc2c(c1)N(Cc1ccc(F)cc1)C(=O)c1ccccc1S2(=O)=O,n
O=C(NC(=S)Nc1cccc2cc(O)ccc12)c1ccccc1Br,16µM
COC(=O)c1c(NC(=O)/C(C#N)=C/c2ccc(OC)cc2)sc2c1CCC2,n
Cc1cc(F)ccc1NCc1ccccc1[N+](=O)[O-],n
CCOC(=O)CCCN1C(=O)CCn2nc(-c3cn(C)c4ccccc34)cc21,n
CN(C)CCCNc1cc(C(C)(C)C)nc2c(-c3ccccc3)cnn12,n
CC(C)Oc1ccc(CN2CCC2(C)C(=O)NCc2cccc3ccccc23)cc1 (stereo not drawn),n
CCCSc1ncc(Cl)c(C(=O)NCc2ccc(C)cc2)n1,n
CCn1c(C(=O)NCc2cc(Br)ccc2OC)cc2oc3ccccc3c21,n
CCCCOCc1cc(CN2CCN(c3cccc(Cl)c3)CC2)c(O)c2ncccc12,n
CN1CCN(/C=C2\SC(=S)NC2=O)CC1,n
SMILES,TDP-43 rescue
COc1ccc(-n2nnc(-c3nc(-c4ccc5c(c4)OCO5)no3)c2C)cc1Cl,n
Cc1cccc(N2CCN(C(=O)c3ccc4[nH]c(C)c(C)c4c3)CC2)c1C,n
COc1ccc(CC(=O)OCC(=O)N2CCCC(C)C2)cc1 (stereo not drawn),n
O=C(COC(=O)c1ccc(Br)cc1)NCC1CCCO1 (stereo not drawn),n
Cc1cnnn1-c1ccc([N+](=O)[O-])cc1,n
COc1ccc(-c2cc3ccc(O)c(CN4CCN(CCO)CC4)c3oc2=O)cc1OC,n
CSc1ccc(CCNC(=O)C(C)n2nc(C)c3sc4ccccc4c3c2=O)cc1 (stereo not drawn),n
COc1nc(Nc2ccc([N+](=O)[O-])cc2)nc(NC2CCCCC2)n1,16µM
Cc1cccc(NCc2ccc(N(C)C)cc2)n1,n
COc1ccc(-c2onc(C)c2-c2ccc(C(=O)OC(C)C)o2)c(O)c1,16µM
N/C(=N\OC(=O)c1cccc(Cl)c1)c1cccnc1,11µM
O=C(N/N=C/c1ccccc1O)NC12CC3CC(CC(C3)C1)C2,n
Cc1c(/C=N\NC(=O)C2COc3ccccc3O2)c2ccccc2n1C (stereo not drawn),n
CC(C)COC(=O)N1CCCCC1c1cc(C(=O)NCc2ccccc2)no1 (stereo not drawn),n
Cn1nccc1-c1coc2c(C(=O)NCC3CCOCC3)cccc12,n
O=C(Nc1ccc(Oc2cccnc2)cc1)c1ccccc1Cl,n
Cc1ccc(CN(C(=O)c2csnn2)C(C(=O)NC2CCCC2)c2cccnc2)cc1 (stereo not drawn),n
Cc1nn(-c2ccccc2)c(N)c1Sc1ccc([N+](=O)[O-])cc1,14µM
O=C(NCC1CC1)c1cccc2c(-c3ccc(F)c(F)c3)coc12,22µM
CC1=C(C(=O)Nc2ccccc2)C(c2ccc[nH]2)n2ncnc2N1 (stereo not drawn),n
O=C(NCCC1=CCCCC1)c1ccc2c(c1)N(Cc1ccccc1)C(=O)c1ccccc1S2(=O)=O,n
O=C(c1ccco1)c1cn(CC(=O)N2CCCc3ccccc32)c2ccccc12,18µM
CCc1c(C)c2ccc(O)c(CN3CCN(c4ccccc4)CC3)c2oc1=O,n
COc1ccc(Br)cc1C(=O)Nc1ccc(C(=O)O)cc1,4.5µM
O=C(c1ccc2c(c1)N(Cc1ccccc1)C(=O)c1ccccc1S2(=O)=O)N1CCc2ccccc21,n
SMILES,TDP-43 rescue
COc1ccc(C)cc1Nc1nc(-c2c[nH]c3ccccc23)cs1,n
CCOC(=O)c1cnc2ccc(OC)cc2c1NCCc1ccccc1,n
O=C(COC(=O)c1c(Cl)ccc(Cl)c1Cl)NCC1CCCO1 (stereo not drawn),14µM
Cc1ccc(C(=O)/C=C/NCc2ccc(F)cc2)cc1,n
O=C(Nc1ccc(N2CCCC2)cc1)c1cccc(-c2cc3ccccc3oc2=O)c1,22µM
COc1ccc(CNC(=O)C(OC(=O)c2ccco2)c2ccc(F)cc2)cc1 (stereo not drawn),n
Cc1cc(OCC(=O)NCC2(N3CCN(C)CC3)CCCCC2)cc(C)c1Cl,n
